From PubChem BioAssay AID1159580 (chemical genetic matrix, 2015)
“And” between values parts separate entries of the source, which are not always exact repeats. Identical values can stand only once. The whole screen tested about 5,500 compounds, of which about 2,000 (36%) were called active. Not shown: some 18% with an inconclusive outcome. Cut-off read from the data, not from the text of the source: active = normalized growth mostly below about 0.91 (no sharp cut-off); inconclusive = no clear call, values can overlap the other calls; inactive = mostly above about 0.92. The list shows a part of the results.

Assay: chemical genetic growth profiling, strain panel (AID 1159580);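 note: tested at 20 µM; growth read once vehicle control cultures reached saturation at 30 °C; 1 = growth at the plate median or of vehicle wells; lower values mean less growth of the strain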
Conditions: S. cerevisiae deletion strains, growth OD

Measured: normalized growth

Oc1cc(O)c2c(c1)O[C@H](c1cc(O)c(O)c(O)c1)[C@H](O)C2
inactive: locus YAL021C, strain ccr4, active compounds read low 0.992 | locus YAL026C, strain drs2, active compounds read low 1.02 | locus YAL030W, strain snc1, active compounds read low 1.01 | locus YBL061C, strain skt5, active compounds read low 1.02 | locus YBR009C, strain hhf1, active compounds read low 1.02 | locus YBR021W, strain FUR4, active compounds read low 1.03 | locus YBR023C, strain chs3, active compounds read low 1.02 | locus YBR171W, strain sec66, active compounds read low 1.03 | locus YBR229C, strain ROT2, active compounds read low 0.996 | locus YBR231C, strain swc5, active compounds read low 1 | locus YBR279W, strain paf1, active compounds read low 1.01 | locus YCL011C, strain gbp2, active compounds read low 1.02 | locus YCL016C, strain dcc1, active compounds read low 1.02 | locus YCL029C, strain bik1, active compounds read low 0.986 | locus YCL061C, strain MRC1, active compounds read low 1.02 | locus YCL069W, strain vba3, active compounds read low 1.02 | locus YCR088W, strain abp1, active compounds read low 1.02 | locus YDL005C, strain med2, active compounds read low 1.03 | locus YDL035C, strain GPR1, active compounds read low 1.03 | locus YDL040C, strain nat1, active compounds read low 1.01 | locus YDL074C, strain BRE1, active compounds read low 0.981 | locus YDL101C, strain DUN1, active compounds read low 0.985 | locus YDL185W, strain tfp1, active compounds read low 0.983 | locus YDL192W, strain arf1, active compounds read low 0.982 | locus YDR001C, strain nth1, active compounds read low 1.02 | locus YDR069C, strain doa4, active compounds read low 0.993 | locus YDR101C, strain arx1, active compounds read low 0.985 | locus YDR137W, strain rgp1, active compounds read low 1.06 | locus YDR150W, strain NUM1, active compounds read low 0.995 | locus YDR162C, strain NBP2, active compounds read low 1.02 | locus YDR195W, strain ref2 1.05 | locus YDR297W, strain sur2, active compounds read low 1.02 | locus YDR318W, strain mcm21, active compounds read low 0.999 | locus YDR334W, strain swr1, active compounds read low 1.02 | locus YDR335W, strain msn5, active compounds read low 1.01 | locus YDR388W, active compounds read low 0.988 | locus YDR392W, strain spt3, active compounds read low 1.02 | locus YDR502C, strain sam2, active compounds read low 1.02 | locus YEL003W, strain gim4, active compounds read low 1.02 | locus YEL037C, strain rad23, active compounds read low 1.01 | locus YEL061C, strain CIN8 (second series), active compounds read low 1.03 | locus YEL061C, strain CIN8, active compounds read low 0.999 | locus YER015W, strain faa2, active compounds read low 0.999 | locus YER016W, strain bim1, active compounds read low 1.02 | locus YER110C, active compounds read low 0.984 | locus YER111C, strain swi4, active compounds read low 1.01 | locus YER155C, strain BEM2 (second series), active compounds read low 1.01 | locus YER155C, strain BEM2, active compounds read low 1.01 | locus YER167W, strain BCK2, active compounds read low 1.02 | locus YFR010W, strain ubp6, active compounds read low 1.02 | locus YGL078C, strain dbp3, active compounds read low 0.993 | locus YGL086W, strain mad1, active compounds read low 0.993 | locus YGL167C, strain pmr1, active compounds read low 1.01 | locus YGL173C, strain kem1, active compounds read low 1.02 | locus YGL227W, strain vid30, active compounds read low 1.02 | locus YGL240W, strain doc1, active compounds read low 1.03 | locus YGL248W, strain PDE1, active compounds read low 0.991 | locus YGL253W, strain hxk2, active compounds read low 1.03 | locus YGR135W, strain pre9, active compounds read low 0.99 | locus YGR252W, strain gcn5, active compounds read low 1.02 | locus YHR013C, strain ard1, active compounds read low 1.03 | locus YHR027C, strain rpn1, active compounds read low 1.02 | locus YHR030C, strain SLT2, active compounds read low 0.992 and 0.996 | locus YHR079C, strain IRE1 (second series), active compounds read low 1.01 | locus YHR079C, strain IRE1, active compounds read low 1.01 | locus YHR094C, strain hxt1, active compounds read low 0.983 | locus YHR129C, strain ARP1, active compounds read low 0.997 | locus YHR142W, strain chs7, active compounds read low 1.04 | locus YHR200W, strain rpn10, active compounds read low 0.994 | locus YIL066C, strain RNR3, active compounds read low 1.01 | locus YIL073C, strain SPO22, active compounds read low 1.01 | locus YIL125W, strain kgd1, active compounds read low 0.997 | locus YIR030C, strain dcg1, active compounds read low 1 | locus YJL092W, strain hpr5, active compounds read low 1.02 | locus YJL095W, strain BCK1 (second series), active compounds read low 1.02 | locus YJL095W, strain BCK1, active compounds read low 0.947 and 1.01 | locus YJL115W, strain asf1, active compounds read low 1.03 | locus YJL129C, strain trk1, active compounds read low 1.08 | locus YJL134W, strain LCB3, active compounds read low 0.992 | locus YJL154C, strain vps35, active compounds read low 1.02 | locus YJL164C, strain tpk1, active compounds read low 1.01 | locus YJL166W, strain qcr8, active compounds read low 1.02 | locus YJL168C, strain set2, active compounds read low 1 | locus YJL187C, strain SWE1 (second series), active compounds read low 0.952 | locus YJL187C, strain SWE1, active compounds read low 1.02
active: locus YDR159W, strain sac3, active compounds read low 1.18 [resistant]
